Data on 41 sequences can be found in PMC11006913.

Holding throughout (assay): PBM; 200 nM protein, PBS
Holding throughout (conditions): dsDNA, one strand shown

Assay [1] addresses ALX4 (Homo sapiens, UniProt Q9H161 200-286).
In assay [2] the target is PRRX1 (Homo sapiens, UniProt P54821 80-166, F113S).
Assay [3] concerns the target ALX4 (Homo sapiens, UniProt Q9H161 200-286, Q225E).
Assay [4] has as its target PRRX1 (Homo sapiens, UniProt P54821 80-166).
Assay [5] addresses HOXC10 (Homo sapiens, UniProt Q9NYD6 254-340).
For assay [6], the target named is HOXC10 (Homo sapiens, UniProt Q9NYD6 254-340, K271E).
Assay [7] deals with PROP1 (Homo sapiens, UniProt O75360 56-141).
In assay [8] the target is PROP1 (Homo sapiens, UniProt O75360 56-141, R99H).
For assay [9], the target named is PROP1 (Homo sapiens, UniProt O75360 56-141, F88S).
The target in assay [10] is MSX2 (Homo sapiens, UniProt P35548 130-214).
Assay [11] has as its target MSX2 (Homo sapiens, UniProt P35548 130-214, F161Y).
The next assay addresses CRX (Homo sapiens, UniProt O43186 26-111, R41L).
In assay [12] the target is HOXB6 (Homo sapiens, UniProt P17509 132-218, K202E).
Assay [13] concerns the target HOXB6 (Homo sapiens, UniProt P17509 132-218).
For another assay, the target named is T1, NKX2-6 (Homo sapiens, UniProt A6NCS4 118-204, R150C).
T1 sequence: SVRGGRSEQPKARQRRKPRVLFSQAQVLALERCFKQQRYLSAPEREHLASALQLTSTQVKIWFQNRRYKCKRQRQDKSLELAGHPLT

Assay [14] concerns the target MSX2 (Homo sapiens, UniProt P35548 130-214, R199I).
Assay [15] deals with ALX3 (Homo sapiens, UniProt O95076 139-225, N203Q).
Assay [16] deals with ALX3 (Homo sapiens, UniProt O95076 139-225).
The target in assay [17] is ALX3 (Homo sapiens, UniProt O95076 139-225, L168Q).
Assay [18] addresses ALX3 (Homo sapiens, UniProt O95076 139-225, L168V).
Assay [19] addresses ALX3 (Homo sapiens, UniProt O95076 139-225, N203S).

Chain of ALX4 (Homo sapiens, UniProt Q9H161 200-286) (Q9H161 200-286): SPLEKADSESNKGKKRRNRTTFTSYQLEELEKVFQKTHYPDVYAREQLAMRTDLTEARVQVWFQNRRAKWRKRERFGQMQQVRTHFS
Chain of PRRX1 (Homo sapiens, UniProt P54821 80-166, F113S) (P54821 80-166 F113S): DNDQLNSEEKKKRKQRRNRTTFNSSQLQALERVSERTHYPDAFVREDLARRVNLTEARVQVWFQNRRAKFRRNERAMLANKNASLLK
Chain of PRRX1 (Homo sapiens, UniProt P54821 80-166) (P54821 80-166): as the sequence (P54821 80-166 F113S) above, with S34F counted along it
Chain of HOXC10 (Homo sapiens, UniProt Q9NYD6 254-340) (Q9NYD6 254-340): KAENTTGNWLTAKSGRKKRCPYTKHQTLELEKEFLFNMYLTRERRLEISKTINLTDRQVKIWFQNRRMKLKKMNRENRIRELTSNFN
Chain of ALX4 (Homo sapiens, UniProt Q9H161 200-286, Q225E) (Q9H161 200-286 Q225E): as the sequence (Q9H161 200-286) above, with Q26E counted along it
Chain of HOXB6 (Homo sapiens, UniProt P17509 132-218) (P17509 132-218): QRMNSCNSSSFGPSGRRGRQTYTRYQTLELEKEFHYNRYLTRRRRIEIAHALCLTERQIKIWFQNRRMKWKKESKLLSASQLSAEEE
Chain of HOXB6 (Homo sapiens, UniProt P17509 132-218, K202E) (P17509 132-218 K202E): as the sequence (P17509 132-218) above, with K71E counted along it
Chain of HOXC10 (Homo sapiens, UniProt Q9NYD6 254-340, K271E) (Q9NYD6 254-340 K271E): as the sequence (Q9NYD6 254-340) above, with K18E counted along it
Chain of MSX2 (Homo sapiens, UniProt P35548 130-214) (P35548 130-214): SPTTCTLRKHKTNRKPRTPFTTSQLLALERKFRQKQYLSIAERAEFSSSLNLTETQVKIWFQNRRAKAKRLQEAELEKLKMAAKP
Chain of MSX2 (Homo sapiens, UniProt P35548 130-214, F161Y) (P35548 130-214 F161Y): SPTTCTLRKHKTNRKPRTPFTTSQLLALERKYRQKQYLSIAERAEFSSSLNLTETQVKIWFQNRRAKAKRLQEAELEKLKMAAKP
Chain of PROP1 (Homo sapiens, UniProt O75360 56-141) (O75360 56-141): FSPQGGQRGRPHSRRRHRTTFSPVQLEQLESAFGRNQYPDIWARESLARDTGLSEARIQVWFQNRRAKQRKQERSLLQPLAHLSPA
Chain of MSX2 (Homo sapiens, UniProt P35548 130-214, R199I) (P35548 130-214 R199I): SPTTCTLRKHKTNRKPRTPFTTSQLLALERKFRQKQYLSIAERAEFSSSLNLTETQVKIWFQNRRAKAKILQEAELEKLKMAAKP
Chain of ALX3 (Homo sapiens, UniProt O95076 139-225, L168Q) (O95076 139-225 L168Q): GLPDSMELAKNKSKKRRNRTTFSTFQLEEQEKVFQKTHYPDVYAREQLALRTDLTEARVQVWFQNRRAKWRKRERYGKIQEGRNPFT
Chain of ALX3 (Homo sapiens, UniProt O95076 139-225, N203S) (O95076 139-225 N203S): as the sequence (O95076 139-225 L168Q) above, with Q30L, N65S counted along it
Chain of ALX3 (Homo sapiens, UniProt O95076 139-225, N203Q) (O95076 139-225 N203Q): as the sequence (O95076 139-225 L168Q) above, with Q30L, N65Q counted along it
Chain of CRX (O43186 26-111 R41L): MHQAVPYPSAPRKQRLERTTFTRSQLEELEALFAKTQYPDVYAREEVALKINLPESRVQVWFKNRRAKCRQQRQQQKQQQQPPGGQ
Chain of PROP1 (Homo sapiens, UniProt O75360 56-141, F88S) (O75360 56-141 F88S): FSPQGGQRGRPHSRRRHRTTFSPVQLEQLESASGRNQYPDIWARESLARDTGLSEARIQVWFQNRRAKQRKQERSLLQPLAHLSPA
Chain of ALX3 (Homo sapiens, UniProt O95076 139-225, L168V) (O95076 139-225 L168V): as the sequence (O95076 139-225 L168Q) above, with Q30V counted along it
Chain of PROP1 (Homo sapiens, UniProt O75360 56-141, R99H) (O75360 56-141 R99H): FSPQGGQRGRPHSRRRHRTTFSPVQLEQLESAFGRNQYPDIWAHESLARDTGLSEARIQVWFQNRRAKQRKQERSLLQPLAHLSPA
Chain of ALX3 (Homo sapiens, UniProt O95076 139-225) (O95076 139-225): as the sequence (O95076 139-225 L168Q) above, with Q30L counted along it

For ATGTCTTA, in the assay with ALX4 [1], the binding signal was 9.38 upbm affinity estimate (log intensity, higher = more binding, comparable within an allelic series).
Turning to GAGCACCC, the binding signal with ALX4 [1] is 7.99 upbm affinity estimate (log intensity, higher = more binding, comparable within an allelic series); with PRRX1 [2], 9.2 upbm affinity estimate (log intensity, higher = more binding, comparable within an allelic series); with ALX4 [3], 8.37 upbm affinity estimate (log intensity, higher = more binding, comparable within an allelic series); with PRRX1 [4] it was 9.01 upbm affinity estimate (log intensity, higher = more binding, comparable within an allelic series).
In the case of CTCGGCCA, the binding signal with HOXC10 [5] was 10.1 upbm affinity estimate (log intensity, higher = more binding, comparable within an allelic series); in the assay with HOXC10 [6] it was 10.1 upbm affinity estimate (log intensity, higher = more binding, comparable within an allelic series); in the assay with PROP1 [7], 6.9 upbm affinity estimate (log intensity, higher = more binding, comparable within an allelic series); with PROP1 [8], 6.67 upbm affinity estimate (log intensity, higher = more binding, comparable within an allelic series); with PROP1 [9] it was 6.71 upbm affinity estimate (log intensity, higher = more binding, comparable within an allelic series).
In the case of AAATTCGA, in the assay with ALX4 [1], the binding signal is 10.7 upbm affinity estimate (log intensity, higher = more binding, comparable within an allelic series).
On to TACTTAGA, for which the binding signal was 10.8 upbm affinity estimate (log intensity, higher = more binding, comparable within an allelic series) with HOXC10 [5]; 11.1 upbm affinity estimate (log intensity, higher = more binding, comparable within an allelic series) with MSX2 [10]; 10.9 upbm affinity estimate (log intensity, higher = more binding, comparable within an allelic series) with MSX2 [11].
With TATTAAGA, the binding signal was 11.2 upbm affinity estimate (log intensity, higher = more binding, comparable within an allelic series) with HOXC10 [5]; 10.9 upbm affinity estimate (log intensity, higher = more binding, comparable within an allelic series) in the assay with HOXC10 [6]; 10.6 upbm affinity estimate (log intensity, higher = more binding, comparable within an allelic series) with CRX.
Turning to AAGTTTAC, the binding signal in the assay with ALX4 [1] was 9.93 upbm affinity estimate (log intensity, higher = more binding, comparable within an allelic series).
On the same count and under the same terms, under AATACTTA stands 10.5 upbm affinity estimate (log intensity, higher = more binding, comparable within an allelic series).
On the same count and under the same terms, as for ATATAGTC, the figure is 8.99 upbm affinity estimate (log intensity, higher = more binding, comparable within an allelic series); as for CCCATAAC, 9.61 upbm affinity estimate (log intensity, higher = more binding, comparable within an allelic series).
Take CCCTCACG: the binding signal was 8.1 upbm affinity estimate (log intensity, higher = more binding, comparable within an allelic series) with ALX4 [1] and 8.28 upbm affinity estimate (log intensity, higher = more binding, comparable within an allelic series) in the assay with ALX4 [3].
In the case of AAGCCGGC, the binding signal with ALX4 [1] was 7.99 upbm affinity estimate (log intensity, higher = more binding, comparable within an allelic series); with ALX4 [3], 8.26 upbm affinity estimate (log intensity, higher = more binding, comparable within an allelic series).
Turning to AACTTACA, the binding signal was 9.85 upbm affinity estimate (log intensity, higher = more binding, comparable within an allelic series) with ALX4 [1] and 9.42 upbm affinity estimate (log intensity, higher = more binding, comparable within an allelic series) in the assay with ALX4 [3].
As for CGGATGTC, the binding signal with ALX4 [1] is 8.26 upbm affinity estimate (log intensity, higher = more binding, comparable within an allelic series); in the assay with ALX4 [3] it was 8.17 upbm affinity estimate (log intensity, higher = more binding, comparable within an allelic series).
On to CGGCCGAC, for which the binding signal in the assay with ALX4 [1] is 7.76 upbm affinity estimate (log intensity, higher = more binding, comparable within an allelic series); with ALX4 [3], 8.04 upbm affinity estimate (log intensity, higher = more binding, comparable within an allelic series).
Consider CCGTCCCC, for which the binding signal with ALX4 [1] was 8.07 upbm affinity estimate (log intensity, higher = more binding, comparable within an allelic series); with ALX4 [3] it was 8.31 upbm affinity estimate (log intensity, higher = more binding, comparable within an allelic series).
As for GACGCGGC, the binding signal is 8.04 upbm affinity estimate (log intensity, higher = more binding, comparable within an allelic series) in the assay with ALX4 [1] and 8.07 upbm affinity estimate (log intensity, higher = more binding, comparable within an allelic series) in the assay with ALX4 [3].
CCTAGAGA: the binding signal is 8.06 upbm affinity estimate (log intensity, higher = more binding, comparable within an allelic series) with ALX4 [1] and 8.18 upbm affinity estimate (log intensity, higher = more binding, comparable within an allelic series) in the assay with ALX4 [3].
Regarding CCCCTCTC, the binding signal was 8.15 upbm affinity estimate (log intensity, higher = more binding, comparable within an allelic series) with ALX4 [1] and 8.2 upbm affinity estimate (log intensity, higher = more binding, comparable within an allelic series) with ALX4 [3].
Take CCCTTCCA: the binding signal with ALX4 [1] is 8.25 upbm affinity estimate (log intensity, higher = more binding, comparable within an allelic series); in the assay with ALX4 [3], 8.35 upbm affinity estimate (log intensity, higher = more binding, comparable within an allelic series).
Regarding ACCTCCTC, the binding signal with ALX4 [1] is 8.28 upbm affinity estimate (log intensity, higher = more binding, comparable within an allelic series); with ALX4 [3] it was 8.12 upbm affinity estimate (log intensity, higher = more binding, comparable within an allelic series).
On to ATATGTAA, for which the binding signal is 10.2 upbm affinity estimate (log intensity, higher = more binding, comparable within an allelic series) with ALX4 [1] and 9.63 upbm affinity estimate (log intensity, higher = more binding, comparable within an allelic series) with ALX4 [3].
In the case of CCTCGAAC, the binding signal is 8.02 upbm affinity estimate (log intensity, higher = more binding, comparable within an allelic series) with ALX4 [1]; 9.46 upbm affinity estimate (log intensity, higher = more binding, comparable within an allelic series) with PRRX1 [2]; 8.29 upbm affinity estimate (log intensity, higher = more binding, comparable within an allelic series) with ALX4 [3]; 9.07 upbm affinity estimate (log intensity, higher = more binding, comparable within an allelic series) with PRRX1 [4].
ATTTTCTC: the binding signal is 10.1 upbm affinity estimate (log intensity, higher = more binding, comparable within an allelic series) in the assay with ALX4 [1] and 9.45 upbm affinity estimate (log intensity, higher = more binding, comparable within an allelic series) in the assay with ALX4 [3].
With TCCGATAA, the binding signal is 10.1 upbm affinity estimate (log intensity, higher = more binding, comparable within an allelic series) with ALX4 [1] and 9.41 upbm affinity estimate (log intensity, higher = more binding, comparable within an allelic series) in the assay with ALX4 [3].
CATCAATC: the binding signal is 10.6 upbm affinity estimate (log intensity, higher = more binding, comparable within an allelic series) with ALX4 [1]; 9.69 upbm affinity estimate (log intensity, higher = more binding, comparable within an allelic series) with HOXB6 [12]; 10.5 upbm affinity estimate (log intensity, higher = more binding, comparable within an allelic series) with HOXB6 [13].
With GGAAGCCA, the binding signal is 8.23 upbm affinity estimate (log intensity, higher = more binding, comparable within an allelic series) with ALX4 [1] and 8.17 upbm affinity estimate (log intensity, higher = more binding, comparable within an allelic series) with ALX4 [3].
Regarding ACTTACCG, the binding signal with ALX4 [1] is 9.9 upbm affinity estimate (log intensity, higher = more binding, comparable within an allelic series); in the assay with ALX4 [3] it was 9.28 upbm affinity estimate (log intensity, higher = more binding, comparable within an allelic series).
On to AATTTTGA, for which the binding signal with ALX4 [1] was 11.1 upbm affinity estimate (log intensity, higher = more binding, comparable within an allelic series); in the assay with ALX4 [3], 10.2 upbm affinity estimate (log intensity, higher = more binding, comparable within an allelic series).
On to GAGGACCC, for which the binding signal with ALX4 [1] was 7.88 upbm affinity estimate (log intensity, higher = more binding, comparable within an allelic series); with PRRX1 [2], 9.19 upbm affinity estimate (log intensity, higher = more binding, comparable within an allelic series); with ALX4 [3], 7.98 upbm affinity estimate (log intensity, higher = more binding, comparable within an allelic series); with PRRX1 [4], 9.51 upbm affinity estimate (log intensity, higher = more binding, comparable within an allelic series).
Consider ATAACCTC, for which the binding signal in the assay with ALX4 [1] was 9.88 upbm affinity estimate (log intensity, higher = more binding, comparable within an allelic series); in the assay with ALX4 [3], 9.24 upbm affinity estimate (log intensity, higher = more binding, comparable within an allelic series).
As for ATTACGAA, the binding signal is 11.4 upbm affinity estimate (log intensity, higher = more binding, comparable within an allelic series) with ALX4 [1] and 10.3 upbm affinity estimate (log intensity, higher = more binding, comparable within an allelic series) with ALX4 [3].
For the sequence GGTTATCA, the binding signal with ALX4 [1] was 9.51 upbm affinity estimate (log intensity, higher = more binding, comparable within an allelic series); with ALX4 [3], 9.1 upbm affinity estimate (log intensity, higher = more binding, comparable within an allelic series).
Take GAATACAA: the binding signal is 9.67 upbm affinity estimate (log intensity, higher = more binding, comparable within an allelic series) in the assay with ALX4 [1] and 9.34 upbm affinity estimate (log intensity, higher = more binding, comparable within an allelic series) in the assay with ALX4 [3].
With AATGGATA, the binding signal was 10.2 upbm affinity estimate (log intensity, higher = more binding, comparable within an allelic series) with ALX4 [1] and 9.39 upbm affinity estimate (log intensity, higher = more binding, comparable within an allelic series) with ALX4 [3].
Regarding CCATCGGA, the binding signal is 8.15 upbm affinity estimate (log intensity, higher = more binding, comparable within an allelic series) with ALX4 [1] and 8.29 upbm affinity estimate (log intensity, higher = more binding, comparable within an allelic series) with ALX4 [3].
On to CCTCCTAC, for which the binding signal is 7.75 upbm affinity estimate (log intensity, higher = more binding, comparable within an allelic series) in the assay with ALX4 [1] and 8.06 upbm affinity estimate (log intensity, higher = more binding, comparable within an allelic series) with ALX4 [3].
As to CCACCGGC, the binding signal with ALX4 [1] was 8.04 upbm affinity estimate (log intensity, higher = more binding, comparable within an allelic series); with HOXB6 [12], 8.97 upbm affinity estimate (log intensity, higher = more binding, comparable within an allelic series); in the assay with ALX4 [3], 7.94 upbm affinity estimate (log intensity, higher = more binding, comparable within an allelic series); in the assay with NKX2-6 it was 9.32 upbm affinity estimate (log intensity, higher = more binding, comparable within an allelic series); with MSX2 [14] it was 9.39 upbm affinity estimate (log intensity, higher = more binding, comparable within an allelic series); with ALX3 [15], 7.68 upbm affinity estimate (log intensity, higher = more binding, comparable within an allelic series). Besides, the binding signal with MSX2 [10] was 9.41 upbm affinity estimate (log intensity, higher = more binding, comparable within an allelic series); with ALX3 [16], 7.64 upbm affinity estimate (log intensity, higher = more binding, comparable within an allelic series); with ALX3 [17] it was 7.76 upbm affinity estimate (log intensity, higher = more binding, comparable within an allelic series); with ALX3 [18] it was 7.67 upbm affinity estimate (log intensity, higher = more binding, comparable within an allelic series); in the assay with MSX2 [11], 9.32 upbm affinity estimate (log intensity, higher = more binding, comparable within an allelic series); in the assay with ALX3 [19], 7.64 upbm affinity estimate (log intensity, higher = more binding, comparable within an allelic series). In addition, the binding signal with HOXB6 [13] was 8.83 upbm affinity estimate (log intensity, higher = more binding, comparable within an allelic series).
As for ATGATAAA, the binding signal was 10.4 upbm affinity estimate (log intensity, higher = more binding, comparable within an allelic series) with ALX4 [1] and 9.81 upbm affinity estimate (log intensity, higher = more binding, comparable within an allelic series) with ALX4 [3].
Regarding CCTGCAGG, the binding signal was 8.12 upbm affinity estimate (log intensity, higher = more binding, comparable within an allelic series) with ALX4 [1]; 9.05 upbm affinity estimate (log intensity, higher = more binding, comparable within an allelic series) with HOXB6 [12]; 8.04 upbm affinity estimate (log intensity, higher = more binding, comparable within an allelic series) in the assay with ALX4 [3]; 8.92 upbm affinity estimate (log intensity, higher = more binding, comparable within an allelic series) with HOXB6 [13].
Take ATAACCAA: the binding signal with ALX4 [1] is 10.1 upbm affinity estimate (log intensity, higher = more binding, comparable within an allelic series); with ALX4 [3], 9.6 upbm affinity estimate (log intensity, higher = more binding, comparable within an allelic series).
